# Data from PubChem BioAssay AID2284345 (EPA ToxCast).
# Records with an inconclusive call do not appear. Activity calls are given as the source filed them. The calls were made as follows: active = hit-call score of the fitted dose curve at least 0.9, where 1 is the maximum; inconclusive = response in the unintended direction; inactive = score below 0.9.
# System: zebrafish Glucocorticoid Receptor (GR), gene 553740
# Assay: ATG_zfGR_EcoTox2: Attagene TRANS-FACTORIAL EcoTox-2 HepG2 Assay for zebrafish Glucocorticoid Receptor (GR)
# Method: ATG_EcoTox2 is a cell-based, multiplexed assay created by modifying the existing Attagene TRANS-FACTORIAL system to include a panel of nuclear receptors from some or all the following species: human (Homo sapiens), african clawed frog (Xenopus laevis), rainbow trout (Oncorhynchus mykiss), japanese medaka (Oryzias latipes), and zebrafish (Danio rerio). The ECOTOX2-FACTORIAL format uses HepG2, a human liver cell line, with measurements taken at 24 hours after chemical dosing in a 24-well plate. ATG_zfGR_EcoTox2 is one of 29 assay components calculated in the ATG_EcoTox2 assay. It is designed to make measurements of mRNA induction, a form of inducible reporter, as detected with fluorescence intensity signals by Reverse transcription polymerase chain reaction (RT-PCR) and Capillary electrophoresis technology.The assay endpoint ATG_zfGR_EcoTox2 was analyzed in the positive analysis fitting direction relative to DMSO as the negative control and baseline of activity. Using a type of inducible reporter, measures of mRNA for gain-of-signal activity can be used to understand the reporter gene at the transcription factor-level as they relate to the gene for glucocorticoid receptor. Furthermore, this assay endpoint can be referred to as a primary readout, because this assay has produced multiple assay endpoints where this one serves a reporter gene function. To generalize the intended target to other relatable targets, this assay endpoint is annotated to the nuclear receptor intended target family, where the subfamily is steroidal.
# Human liver HepG2 cells are transiently transfected with multiple reporter transcription units (MRTUs) in 6-well plates using FuGene 6 reagent (Roche; 3 ml FuGene/1 mg DNA). The MRTU constructs are regulated by a cis-regulating element (promoter). Each RTU expresses a GAL4-UAS that regulates the transcription of a nearby target reporter gene sequence. A major difference between the CIS and TRANS system is that in CIS activities of endogenous TFs are measured, whereas the TRANS assay evaluates changes in activities of exogenous, chimeric NR-Gal4 proteins. […] At the end of 24 hour incubation, total RNA was isolated using TriZol reagent (Invitrogen). The isolated RNA is then reverse-transcribed using oligo(dT) primer and Mo-MLV reverse transcriptase (Invitrogen) with DNAse I (Ambion) treatment for 30 min. The one-tenth of the produced cDNA was amplified by PCR using Taq DNA polymerase (Invitrogen) and two reporter sequence-specific primers. The PCR products were fluorescently labeled by primer extension with 6-arboxyfluorescein (6-FAM) 5'-labeled reporter sequence-specific primer (2 min at 95 C, 20 s at 68 C and 10 min at 72 C) and these products were digested with 5U of HpaI (New England Biolabs) for 2h at 37 C. The fragments were purified using Qiaquick PCR columns (Qiagen), analyzed on an ABI 3130xL genetic analyzer (Applied Biosystems) with peak positions identified by using a set of X-rhodamine (ROX)-labeled MapMarker1000 molecular weight standards (BioVentures). The raw capillary electrophoresis data was processed using Attagraph software (Attagene).
SMILES,outcome,AC50
C[C@]12C=CC(=O)C=C1CC[C@@H]1[C@@H]2C(=O)C[C@@]2(C)[C@H]1CC[C@]2(O)C(=O)CO,inactive,
CC(C)(Oc1ccc(Cl)cc1)C(=O)O,inactive,
C[C@@H]1C[C@H]2[C@@H]3CCC4=CC(=O)C=C[C@]4(C)[C@@]3(F)[C@@H](O)C[C@]2(C)[C@@]1(O)C(=O)COP(=O)(O)O,,4.57 nM (active)
Cc1ccc(C)c(OCCCC(C)(C)C(=O)O)c1,inactive,
Cc1c(C)c2c(c(C)c1O)CCC(C)(COc1ccc(CC3SC(=O)NC3=O)cc1)O2 (configuration not stated),inactive,
CN(CCOc1ccc(CC2SC(=O)NC2=O)cc1)c1ccccn1 (configuration not stated),inactive,
CC(C)OC(=O)C(C)(C)Oc1ccc(C(=O)c2ccc(Cl)cc2)cc1,inactive,
